Results filed as inconclusive are left out. Values without a mark were called inactive. The source made the active and inactive calls. The call rests on the fitted dose curve; in most records, active means well fitted inhibition curve with a large enough effect; inconclusive means small, poorly fitted or top-dose-only effect; inactive means no such curve, though single readings can be large or run the other way.
Assay: Primary fluorescence-based thiol-reactive (MSTI) qHTS assay for identification of artifact compounds. (AID 1845221); further: nearly all actives have a fitted effect of over 65% in size;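 on activity change, negative = thiol reactive: thiol-reactive compounds lower the probe fluorescence signal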
Conditions: MSTI thiol-reactivity probe, 1 h; series mostly up to 53.8 µM; activity change, negative = thiol reactive: at the top concentration
Summary of the method: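 A multi-concentration qHTS design tested compounds against 4 uM MSTI, pH 7.4 phosphate-buffered saline. Plates were protected from light for 1 h at room temperature before imaging fluorescence.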
Potency means the concentration at half of the fitted maximal effect.

| SMILES | activity change, negative = thiol reactive | Potency |
| --- | --- | --- |
| CCC1OC(=O)C(C)CC(C)C(=O)/C(C)=C/C(C)C(=O)/C=C/C1(C)O (configuration not stated) | 18.9% |  |
| CC(C)C1(O)C=C2C(=O)CC3C(C)(C(=O)O)CCCC3(C)C2CC1 (configuration not stated) | -13.9% |  |
| CC(NC(=O)c1ccccc1N)C(=O)O (configuration not stated) | 13.8% |  |
| CC(=O)/C=C/[C@H]1[C@](C)(O)[C@@H](O)[C@H](O)C2C(C)(C)CCC[C@@]21C (some centres not stated) | 79.6% |  |
| CO[C@@H]1[C@]2(O)C(=O)N3/C=C\C(C)(C)c4[nH]c5ccccc5c4/C=C\3C(=O)N2[C@]23[C@H](CO)C(C)(C)N2c2ccccc2[C@]13O |  | 1.84 µM (active) |
| CC(=O)NC1C(OC2CCC3(C)C(CCC4(C)C3CC=C3C5CC(C)(C)CCC5(C(=O)O)C(O)CC34C)C2(C)C)OC(CO)C(O)C1O (configuration not stated) | 36.3% [at 25.6 µM] |  |
| COC(=O)C(CC1(OC(=O)C(C)C)c2ccccc2N2C(=O)C(C)(C)N(O)C21)n1cnc2ccccc2c1=O (configuration not stated) | 12.2% [at 25.6 µM] |  |
| OC[C@H]1O[C@@H](OCc2ccccc2)[C@H](O)[C@@H](O)[C@@H]1O |  | 5.32 µM (active) |
| COc1cc(/C=C/C(=O)O)ccc1O[C@@H]1O[C@H](CO)[C@@H](O)[C@H](O)[C@H]1O[C@@H]1OC[C@](O)(CO)[C@H]1O | -11.4% [at 25.6 µM] |  |
| CC(=O)OC1(C)CC(O)C2(O)C=COC(OC3OC(CO)C(O)C(O)C3O)C12 (configuration not stated) | -16.8% [at 25.6 µM] |  |
| C[C@@H]1O[C@@H](O[C@H]2[C@H](Oc3cc(O)c(C(=O)CCc4ccc(O)cc4)c(O)c3)O[C@H](CO)[C@@H](O)[C@@H]2O)[C@H](O)[C@H](O)[C@H]1O | 36.2% |  |
| CC1(C)CCC2(C(=O)O)C(O)CC3(C)C(=CCC4C5(C)CCC(OC6OC(CO)C(O)C(O)C6OC6OC(CO)C(O)C(O)C6OC6OCC(O)(CO)C6O)C(C)(C)C5CCC43C)C2C1 (configuration not stated) | 154% [at 11.5 µM] |  |

Source: PubChem BioAssay (NCATS)
